This passage reports activity, negative = inhibition and AC50 results from PubChem BioAssay AID1851 (National Center for Advancing Translational Sciences (NCATS), 2009).

Values joined by “and” are separate entries in the source; they are usually repeats but may differ in a detail not shown here. Identical values can stand only once. Among all 16,000 compounds or so, about 5,100 (32%) were called active. Inconclusive results (about 25%) are left out. Some of the results follow. Values without a mark were called inactive. Calls come from the whole dose curve; as a rule, active = well fitted curve in the direction sought with a large enough effect; inconclusive = small, poorly fitted or top-dose-only effect, or effect the other way; inactive = no such curve, though single readings can be large or run the other way.
% is set by controls: 0 for no effect and ±100 for the full control effect.

In this experiment the target is Cytochrome P450 3A4 (Homo sapiens) (UniProt P08684). Put plainly: Cytochrome panel assay with activity outcomes. The settings on record: recombinant CYP, pro-luciferin dealkylation, luminescence, p450-cyp3a4; series mostly up to 57.1 µM.
Chain of Cytochrome P450 3A4 (Homo sapiens) (P08684 whole entry, looked up): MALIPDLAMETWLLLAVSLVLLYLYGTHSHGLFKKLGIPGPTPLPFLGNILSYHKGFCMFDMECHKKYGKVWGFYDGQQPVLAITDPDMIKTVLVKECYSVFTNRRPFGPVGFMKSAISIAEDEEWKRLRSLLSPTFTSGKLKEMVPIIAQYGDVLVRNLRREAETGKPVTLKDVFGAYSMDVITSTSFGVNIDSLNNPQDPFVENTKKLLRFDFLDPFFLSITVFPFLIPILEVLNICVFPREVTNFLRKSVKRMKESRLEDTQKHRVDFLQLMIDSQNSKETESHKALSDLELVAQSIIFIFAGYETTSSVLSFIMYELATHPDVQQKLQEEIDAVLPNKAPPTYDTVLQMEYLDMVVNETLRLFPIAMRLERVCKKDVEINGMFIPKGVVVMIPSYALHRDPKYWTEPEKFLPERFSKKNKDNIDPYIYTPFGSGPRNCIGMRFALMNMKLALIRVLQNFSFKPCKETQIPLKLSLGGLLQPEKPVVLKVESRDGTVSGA
Consider `CC(C)C(O)(C(C)C)C(C)C`, for which the activity, negative = inhibition is -4.9% [at 11.4 µM].
Turning to `CN(C)CCCO[C@H]1[C@@H]2OC(C)(C)O[C@@H]2O[C@@H]1[C@H](O)CO`, the activity, negative = inhibition is 1.58% [at 25.6 µM].
On to `Cc1cccc(CNc2ncncc2-c2ccc(C(=O)N(C)C)cc2)c1`, for which the half-maximal activity concentration (AC50) was 0.631 µM (active).
Regarding `Nc1ccccc1S(N)(=O)=O`, the activity, negative = inhibition was 3.31% [at 25.6 µM].
In the case of `COc1ccc(C2N=C(N)N=C(N)N2c2ccccc2OC)cc1OC` (stereo unspecified), the activity, negative = inhibition is -8.43% [at 2.29 µM].
Regarding `COc1cc(NC(=O)C2CCN(S(=O)(=O)c3cccc4nonc34)CC2)cc(OC)c1`, the AC50 was 3.16 µM (active).
On to `C[C@H](CO)NC(=O)[C@@H]1C[C@H]1[C@@H](NP(=O)(c1ccccc1)c1ccccc1)c1ccccc1`, for which the half-maximal activity concentration (AC50) was 12.6 µM (active).
Take `CN1CCN(CCC=C2c3ccccc3Sc3ccc(S(=O)(=O)N(C)C)cc32)CC1`: the AC50 is 12.6 µM (active).
With `CC(=O)/C(=N\N=C(N)N)c1ccccc1`, the activity, negative = inhibition is -6.08% [at 11.4 µM].
`c1cncc(CNc2nc(-c3ccc4c(c3)OCO4)nc3ccccc23)c1`: the AC50 is 0.316 µM (active).
In the case of `NC(N)=N/N=C(\c1ccc(Cl)cc1)C1CC1`, the activity, negative = inhibition is -13.1% [at 11.4 µM].
For `Cc1ccc(C(=O)NC(=S)Nc2ccc3c(c2)OCCO3)c(C)c1`, the AC50 is 28.2 µM (active).
With `CCOC(=O)CCN1C(=O)[C@H]2[C@H]3[C@H](O)[C@H](O)C/C(=N/OC/C=C(\C)CCC=C(C)C)[C@@H]3CC[C@@H]2C1=O`, the activity, negative = inhibition was -25.9% [at 11.4 µM].
Regarding `C[N+]1(C)CCC[C@@H](OC(=O)C(O)(c2ccccc2)c2ccccc2)C1`, the activity, negative = inhibition was -1.21% [at 25.6 µM].
As to `O=C(CCC(=O)c1cccs1)OCC(=O)N1CCN(C(=O)c2ccco2)CC1`, the activity, negative = inhibition is -6.6% [at 2.29 µM].
Take `NCCCCCCNS(=O)(=O)c1cccc2c(Cl)cccc12`: the concentration at half-maximal activity (AC50) is 3.98 µM (active) and 2.51 µM (active).
Regarding `O=P(O)(CCP(=O)(O)c1ccccc1)c1ccccc1`, the activity, negative = inhibition is -3.78% [at 11.4 µM].
`O=C1Nc2ccccc2/C1=N/c1sc2c(c1C(=O)NCCc1ccccc1)CCCC2`: the AC50 was 7.08 µM (active).
For the molecule `Cc1noc(C)c1-c1cc(NCc2ccccc2)ncn1`, the AC50 entry is “inactive”.
Regarding `COc1ccc2c(c1)N(CC[C@H]1CCCCN1C)c1ccccc1S2`, the activity, negative = inhibition was -24.2% [at 11.4 µM].
As for `C[C@@]12CCC(=O)C=C1CC[C@@H]1[C@@H]2[C@H](O)C[C@]2(C)[C@@H]1CC[C@]2(O)C(=O)CO`, the activity, negative = inhibition is -8.94% [at 25.6 µM].
With `CC(=O)N[C@@H](C(=O)O)C(C)(C)SN=O`, the AC50 result is “inactive”.
As to `O=C(c1ccccc1Nc1ccc(SC(F)F)cc1)N1CCCCC1`, the half-maximal activity concentration (AC50) is 14.1 µM (active).
For the molecule `COc1ccc(-n2ncc3c(NCC4CCCO4)ncnc32)cc1` (stereo unspecified), the AC50 entry is “inactive”.
Turning to `COc1ccccc1CNS(=O)(=O)c1ccc2[nH]cc(C(=O)O)c(=O)c2c1`, the AC50 entry was “inactive”.
For the molecule `Cc1ccc(S(=O)(=O)c2nc(S(=O)(=O)c3ccc(C)cc3)c(NCc3ccco3)s2)cc1`, the AC50 was 3.55 µM (active).
Take `O=C(NCc1ccccc1)C(c1cccs1)N(Cc1cccs1)C(=O)c1cnccn1` (stereo unspecified): the AC50 was 0.891 µM (active).
On to `C[C@@H]1CC[C@@H]2C(=O)N3[C@@H](CC[C@@H](C)[C@@H]3c3ccc(-c4ccco4)cc3)C(=O)N2[C@H]1c1ccc(-c2ccco2)cc1`, for which the activity, negative = inhibition is -15.7% [at 11.4 µM].
Turning to `Cc1ccc(-c2csc(N/N=C/c3ccco3)n2)cc1`, the activity, negative = inhibition is -6.49% [at 2.29 µM].
The same measure, in the same setting: the result for `CCN(CC)CCN1C(=O)c2cccc3cc(N)cc(c23)C1=O` reads -14.7% [at 11.4 µM].
As for `Clc1ccc(CCNc2nc3ccccc3s2)cc1`, the concentration at half-maximal activity (AC50) was 15.8 µM (active).
With `O=C(O)[C@@H](O)[C@@H](O)[C@@H](O[C@H]1O[C@@H](CO)[C@@H](O)[C@@H](O)[C@@H]1O)[C@@H](O)CO`, the activity, negative = inhibition is 1.47% [at 25.6 µM].
On to `Clc1ccccc1-c1ccc2ncnc(NCCN3CCOCC3)c2c1`, for which the AC50 is 5.01 µM (active).
With `Cc1cc(Cc2cc(Cc3cc(C)cc(C(C)(C)C)c3O)c(C)cc2C)c(O)c(C(C)(C)C)c1`, the activity, negative = inhibition was -23.1% [at 11.4 µM].
For the molecule `O=C(Nc1ccccc1C(=O)O)c1ccc2ccccc2n1`, the AC50 entry is “inactive”.
On to `O=C(O)[C@@H]1CCCN1Cc1cc2ccccc2c2ccccc12`, for which the activity, negative = inhibition was -12.1% [at 11.4 µM].
For the molecule `CC(C)c1cccc2c([Si](C)(C)C)c3c(nc12)-c1cccc(=O)n1C3`, the half-maximal activity concentration (AC50) was 25.1 µM (active).
With `O=C(c1cccs1)n1nc(-c2ccc(Cl)cc2)nc1NCc1ccco1`, the activity, negative = inhibition is -4.78% [at 2.29 µM].
In the case of `COc1cc(Cn2cnnn2)ccc1O`, the AC50 entry was “inactive”.
On to `CC(=O)OC[C@H]1O[C@@H](ON=C(C)C)[C@H](OC(C)=O)[C@@H](OC(C)=O)[C@H]1OC(C)=O`, for which the activity, negative = inhibition was -17.9% [at 11.4 µM].
For the molecule `Cc1ccc(-c2nn3c(C)nnc3c3ccccc23)cc1S(=O)(=O)NCc1ccccc1`, the AC50 result was “inactive”.
Regarding `COc1ccc(NC(=O)C(c2ccc(OC)cc2)N(C)C(=O)CNC(C)=O)cc1` (stereo unspecified), the AC50 entry was “inactive”.
Regarding `CCN1C(=O)[C@H]2[C@H]3[C@H](O)[C@H](O)C/C(=N/OC[C@@H](O)COCc4ccco4)[C@H]3CC[C@@H]2C1=O`, the activity, negative = inhibition was -17.6% [at 11.4 µM].
For `O=C(Nc1cc(Sc2ccccn2)cc([N+](=O)[O-])c1)c1ccc(Cl)cc1`, the AC50 is 7.94 µM (active).
On to `O=[N+]([O-])c1ccc(S(=O)(=O)Cc2ccccc2)c2nonc12`, for which the activity, negative = inhibition is -16.7% [at 11.4 µM].
For `CC(C)NC(=O)C1CC(=O)N(c2ccc(F)c(Cl)c2)C1` (stereo unspecified), the activity, negative = inhibition was 5.88% [at 2.29 µM].
In the case of `CN1[C@H](CC(=O)c2ccccc2)CCC[C@H]1C[C@H](O)c1ccccc1`, the AC50 result was “inactive”.
On to `O=C(OCc1cccc(F)c1)c1ccc2c(c1)-c1ccccc1C2=O`, for which the AC50 entry was “inactive”.
As to `CC(C)=CCC/C(C)=C/CO/N=C1/C[C@@H](O)[C@@H](O)[C@@H]2[C@@H]3C(=O)N(C[C@@H]4CCCO4)C(=O)[C@H]3CC[C@@H]12`, the activity, negative = inhibition is -23% [at 11.4 µM].
For `CN(CC(=O)N1CCN(c2ccccc2)CC1)S(=O)(=O)c1cnc[nH]1`, the AC50 was 11.2 µM (active).
Turning to `CO[C@H]1COC(=O)C/C=C\[C@H](C)COC(=O)[C@@H](C)NC(=O)C/C=C\[C@@H]1C`, the activity, negative = inhibition is -29.4% [at 11.4 µM].
With `O=C(O)Cc1cc(Cl)ccc1O`, the activity, negative = inhibition was -2.24% [at 11.4 µM].
In the case of `O=C(NCCNC[C@@H](O)COc1ccc(O)cc1)N1CCOCC1`, the AC50 result is “inactive”.
For the molecule `O=S(=O)(NCCCCCCc1ccccc1)c1cccc2c(Cl)cccc12`, the AC50 is 2.51 µM (active).
Take `CCCOc1ccc(C(=O)NC(=S)Nc2nc3ccc(C)cc3s2)cc1`: the activity, negative = inhibition was 13.6% [at 2.29 µM].
With `COc1ccc(NC(=O)N2CC3(CCN(C(=O)c4ccco4)CC3)C2)cc1`, the AC50 entry was “inactive”.
Consider `NC(N)=NC(=O)Cc1c(Cl)cccc1Cl`, for which the activity, negative = inhibition was -26.9% [at 25.6 µM].
As for `O=C(NCCc1ccccc1)N1c2ccccc2Sc2ccccc21`, the AC50 was 14.1 µM (active).
With `Cc1cc(Cl)ccc1OCC(=O)Nc1nc(N)nc(N)n1`, the activity, negative = inhibition is -4.83% [at 11.4 µM].
On the same count and under the same terms, the figure for `c1ccc(C2CCC(N3CCC(N4CCCCC4)CC3)CC2)cc1` (stereo unspecified) is -4.19% [at 2.29 µM].
Turning to `N#Cc1cccc(NC(=O)N2CC[C@@]3(CCCN(S(=O)(=O)c4ccccc4)C3)C2)c1`, the AC50 is 3.16 µM (active).
Regarding `O=C1C2=CC[C@@H]3C(=O)N(c4ccc(F)cc4F)C(=O)[C@H]3[C@H]2[C@H](O)[C@H]2O[C@H]12`, the activity, negative = inhibition is -21.3% [at 11.4 µM].
As to `C/C(CCN1CCc2nc(-c3ccccc3)c(-c3ccccc3)cc2C1)=N\O[C@@H](C)CN1CCCCc2nc(C)c(C)cc21`, the half-maximal activity concentration (AC50) is 3.98 µM (active).
As to `O=C1OCCC=C1[C@@H](O)CCc1ccccc1`, the activity, negative = inhibition is -19.7% [at 11.4 µM].
With `COc1cc(CNC(=O)CCCC/C=C\C(C)C)ccc1O`, the concentration at half-maximal activity (AC50) was 3.98 µM (active) and 7.94 µM (active).
Turning to `NCCCCCCCCCCNS(=O)(=O)c1cccc2c(Cl)cccc12`, the half-maximal activity concentration (AC50) was 2.51 µM (active).
Take `C=CCn1c(SCC(=O)N2CCc3ccccc3C2)nc2ccccc2c1=O`: the concentration at half-maximal activity (AC50) is 2.51 µM (active).
Take `COC(=O)[C@H](Cc1ccccc1)NC(=O)[C@@H](C)CO`: the activity, negative = inhibition was -44.5% [at 11.4 µM].
As for `CCNc1ncc2nc(-c3ccc(Cl)cc3)c(=O)n(Cc3cccc(OC)c3)c2n1`, the AC50 result is “inactive”.
In the case of `C[C@@H](C(=O)Cc1ccc2ccccc2c1)[C@@H]1C[C@@]1(C)[C@@H](NP(=O)(c1ccccc1)c1ccccc1)c1ccccc1`, the concentration at half-maximal activity (AC50) is 1 µM (active).
Regarding `O=C1C(O)=C(O)C(=O)C(O)=C1O`, the activity, negative = inhibition was -16.8% [at 25.6 µM].
Turning to `COc1ccccc1/C=C/C=N/N1CCN(Cc2ccc(Cl)cc2)CC1`, the AC50 is 14.1 µM (active).
For the molecule `COC(=O)c1ccc(C(NC(=O)c2ccco2)[C@]2(C)C[C@H]2C2CCCCC2)cc1` (stereo partly specified), the concentration at half-maximal activity (AC50) is 7.94 µM (active).
The same measure, in the same setting: the result for `O=C(CSc1nnc(-c2cccc(S(=O)(=O)N3CCOCC3)c2)n1C1CCCCCC1)NCc1ccccc1` reads 2.51 µM (active); that for `Cc1ccc(Cl)cc1N1CCN(S(=O)(=O)c2ccc3c(c2)OCCO3)CC1`, “inactive”.
Still for that read-out and setting: the figure for `COc1ccccc1CCn1c(=O)c(-c2ccccc2)nc2cncnc21` is 3.98 µM (active).
